High-throughput results (PubChem)
BaF3 tox: parental Ba/F3 viability inhibition as JAK2V617F counter-screen. CellTiter-Glo ATP luminescence. inhibition, % at 5.6 µM. 220,000 compounds, 1.1% hits;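 active = inhibition above a per-campaign cutoff, the mean inhibition of all tested compounds plus 3 SD, cut at about 27% in these data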
Ba/F3 V617F tox: loss of viability in JAK2V617F-driven Ba/F3 cells. Ba/F3 EpoR-JAK2V617F viability, ATP luminescence. inhibition, % at 5.6 µM. AID 1446. 220,000 compounds, 1.1% hits;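 active = inhibition above the campaign mean plus 3 SD over all tested compounds, cut at about 24% in these data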;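 note: cytokine-independent growth of Ba/F3 cells driven by EpoR plus mutant JAK2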
IEC-6 tox: IEC-6 cytotoxicity, counter-screen for KLF5 inhibitors | 290,000 compounds, 0.78% hits | luminescence viability | inhibition, % at 5 µM; in the data active = inhibition above about 22%
APP 5UTR inh: APP translation inhibition; inhibition, % at 2 µM; 190,000 compounds, 0.82% hits; SH-SY5Y APP 5'UTR-luciferase reporter, luminescence; AID 1285;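 active = inhibition above a set limit, derived from the sample mean plus 3 SD, cut at about 45% in these data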
aSyn UTR inh: MLPCN primary screen, SNCA 5' untranslated region | alpha-synuclein 5'UTR reporter, inhibitor activity | 300,000 compounds, 0.82% hits | inhibition, % (tested at 7.5 µM); in the data active = inhibition above about 60%;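 note: H4 neuroglioblastoma cells stably carrying SNCA 5'UTR luciferase fusion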
KLF5 inhibitor: kruppel-like factor 5 inhibition. AID 1700. 290,000 compounds, 0.23% hits. DLD-1 KLF5 promoter-luciferase reporter, luminescence. inhibition, % at 5 µM;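 active = inhibition above a per-plate limit of that plate's mean compound inhibition plus 3 SD, cut at about 60% in these data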;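 note: higher means less KLF5 promoter-driven luciferase light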
Numbers stand for hits; n = inactive; u = inconclusive; x = not tested or not shown; ! = not active in a repeat. Shown are actives, neighbours in structure and some others; about 2.1% of the full set was active somewhere.

SMILES	BaF3 tox	Ba/F3 V617F tox	IEC-6 tox	APP 5UTR inh	aSyn UTR inh	KLF5 inhibitor
C#CC[N+]1(CC#Cc2ccccc2)CCCC1	45	40	n	n	n	n
COc1cc(/C=C/C(=O)OCC(=O)N2CCCc3ccccc32)ccc1OC(F)F	x	x	x	x	n	x
O=C(Nc1ccnn1C1CCN(Cc2ccc(CO)o2)CC1)c1ccc2c(c1)OCO2	x	x	n	x	n	n
COc1ccc(C2CC(c3cccs3)=NN2C(=O)CSc2nc3c(cnn3-c3ccccc3)c(=O)[nH]2)cc1 (centres undefined)	n	n	n	n	n	n
Cc1[nH]n(-c2ccccc2)c(=O)c1/C=N/Nc1nncc(-c2ccccc2)n1	36	53	n	82	91	n
CCOc1ccc(C(=O)C(C)OC(=O)CN2C(=O)NC(C)(C)C2=O)cc1 (centres undefined)	x	x	x	x	n	x
O=C(O)CSc1cccc[n+]1[O-]	n	n	n	n	n	n
COc1cccc(-c2nc(-c3ccccn3)no2)c1	n	n	n	n	104	n
Nc1cc(=O)nc(SCC(=O)N2CCN(c3ccccc3)CC2)n1-c1ccc(F)cc1	x	x	n	x	n	n
CN(CC(=O)Nc1cccc(F)c1)C(=O)CC1CCCCC1	x	x	x	x	n	x
O=C(Nc1cccs1)Nc1c(F)c(F)cc(F)c1F	43	30	n	n	n	n
C=CCn1c(SCC(=O)c2[nH]c(C)c(C(=O)OCC)c2C)nc2scc(-c3ccc(OC)cc3)c2c1=O	n	n	n	60	n	n
N=c1c2c(n(Cc3ccc(F)cc3)c3c1CCC3)CCCC2	57	55	n	n	n	n
O=c1cc(Nc2ccc3c(c2)OCCO3)[nH]c(=O)n1C1CCCCC1	n	n	n	83	n	n
Cc1cc(C(=O)N/N=C2\CCCc3ccccc32)c(C)o1	n	n	n	68	n	n
C=CCn1c(SCC(=O)c2[nH]c(C)c(C(=O)OCC)c2C)nc2scc(-c3ccccc3)c2c1=O	n	n	n	n	u	n
Cc1cccc(C)c1OCc1cc(C(=O)N(C)CCc2ccccn2)no1	x	x	n	x	n	n
Cc1cccc(N2C(=O)c3cccc4c(N5CCCCC5)c([N+](=O)[O-])cc(c34)C2=O)c1C	n	n	n	n	62	n
O=C1CCCc2c1[nH]c1ccc(Cl)cc21	n	n	n	n	63	n
Cc1ncc(CO)c(/C=N/Nc2ccc(C(F)(F)F)cn2)c1O	x	x	n	x	88	n
O=S(=O)(c1ccc2nc(N3CCN(c4ccc(F)cc4)CC3)ccc2c1)N1CCCCC1	x	x	n	x	n	n
CSCCC(=O)N1CC[C@@H](N2CCN(c3ccccc3F)CC2)[C@H](O)C1	x	x	n	x	n	n
Cc1c(Cl)cnc(NC(=O)COC(=O)c2ccc3ncsc3c2)c1Cl	n	n	n	n	67	n
COc1ccc(-n2c(-c3ccc(Br)cc3)n[nH]c2=S)cc1	x	x	n	x	n	n
Cc1cc(C)c2cc(C=O)c(Cl)nc2c1	n	n	n	93	n	n
SMILES	BaF3 tox	Ba/F3 V617F tox	IEC-6 tox	APP 5UTR inh	aSyn UTR inh	KLF5 inhibitor
Cc1ccc(-c2ccc(/C=C3\SC(N4CCOCC4)=NC3=O)o2)cc1	n	n	102	n	n	n
N#C/C(=C/c1ccc(N2CCCCCC2)o1)c1ccc(F)cc1	n	n	n	n	n	n
Cc1ccc(C(=O)N/C(=C\c2ccc(-c3ccc(Br)cc3)o2)C(=O)NCCCN(C)C)cc1	60	n	n	n	u	n
CCOc1cccc(/C=N/NC(=S)Nc2cc(S(=O)(=O)N3CCOCC3)ccc2N2CCOCC2)c1O	n	n	n	54	81	n
Cn1cc(Cl)c(C(=O)N/N=C/c2ccc3c4c(cccc24)CC3)n1	x	x	n	x	n	n
CC(=O)NC1CCCc2c1cnn2-c1ccc(C(C)(C)C)cc1 (centres undefined)	x	x	n	x	n	n
N/C(=N\OC(=O)c1cccc(F)c1)c1ccccn1	x	x	n	x	n	n
Cc1cc(C)cc(C(=O)NC(=S)Nc2ccc(-c3cc4ccccc4oc3=O)cc2)c1	n	n	n	n	97	n
Cc1ccc(S(=O)(=O)Nc2cccc3ncccc23)s1	n	n	94	56	n	n
FC(F)Sc1ccc(-n2c(-c3ccc(Cl)cc3)c[n+]3c2CCC3)cc1	44	24	n	n	n	n
